As a reminder, the AC50 is the concentration at which the activity in the assay is half-maximal.

The source of these data is PubChem BioAssay AID1851 (National Center for Advancing Translational Sciences (NCATS), 2009).

Hit rate of the full screen: of about 16,000 compounds, about 4,000 (25%) were called active. Another 26% or so got no clear call; they are omitted. Calls follow the shape of the dose curve; as a rule, active = well fitted curve in the direction sought with a large enough effect; inconclusive = small, poorly fitted or top-dose-only effect, or effect the other way; inactive = no such curve, though single readings can be large or run the other way. These entries were drawn from the full list.
% is scaled to controls: 0 for no effect and ±100 for the full control effect.

Cytochrome P450 2C9 (Homo sapiens), sequence (P11712 whole entry, looked up): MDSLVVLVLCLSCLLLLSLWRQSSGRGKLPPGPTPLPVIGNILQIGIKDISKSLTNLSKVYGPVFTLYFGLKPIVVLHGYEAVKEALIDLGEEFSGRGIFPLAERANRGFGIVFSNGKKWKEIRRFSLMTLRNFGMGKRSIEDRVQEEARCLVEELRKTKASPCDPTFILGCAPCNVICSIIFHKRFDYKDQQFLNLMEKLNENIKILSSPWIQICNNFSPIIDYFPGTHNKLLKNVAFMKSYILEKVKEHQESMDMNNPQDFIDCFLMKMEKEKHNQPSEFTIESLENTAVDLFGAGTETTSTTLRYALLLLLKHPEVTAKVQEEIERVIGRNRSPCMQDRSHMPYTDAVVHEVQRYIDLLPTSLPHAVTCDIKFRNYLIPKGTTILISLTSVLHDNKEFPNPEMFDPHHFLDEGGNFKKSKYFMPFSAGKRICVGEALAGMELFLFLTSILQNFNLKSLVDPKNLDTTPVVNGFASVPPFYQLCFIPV

The assay addresses Cytochrome P450 2C9 (Homo sapiens) (UniProt P11712). The experiment in a line: Cytochrome panel assay with activity outcomes. The settings on record: recombinant CYP, pro-luciferin dealkylation, luminescence, p450-cyp2c9; series mostly up to 57.1 µM; activity, negative = inhibition: at the top concentration.
Turning to `O=[N+]([O-])c1ccc2c(N=Nc3ccc4ccccc4c3O)c(O)cc(S(=O)(=O)O)c2c1`, the AC50 was 3.16 µM (active).

Take `Nc1ccc(S(=O)(=O)Nc2ncccn2)cc1`: the activity, negative = inhibition was -7.42% [at 25.6 µM] (inactive).

In the case of `C=Cc1c(C)c2cc3nc(cc4[nH]c(cc5nc(cc1[nH]2)C(C)=C5CCC(=O)O)c(CCC(=O)OC)c4C)[C@@]1(C)C3=CC=C(C(=O)OC)[C@H]1C(=O)OC` (tested in a mixture with another compound), the AC50 was 1.26 µM (active).

On to `O=c1c(-c2nnc(SCc3ccc(Cl)cc3Cl)o2)cccn1Cc1ccccc1`, for which the AC50 was 11.2 µM (active).

Consider `Cc1cccc(Sc2c([N+](=O)[O-])ncn2C)n1`, for which the “activity, negative = inhibition” value was -5.86% (inactive).

With `Clc1ccc(CSC2=NCCN2)cc1Cl`, the activity, negative = inhibition was 9.47% [at 11.4 µM] (inactive).

For `CCN(CC)C(=O)Cn1cnc([N+](=O)[O-])n1`, the “activity, negative = inhibition” value was -10.1% (inactive).

As to `O=C(c1ccco1)N1CCC2(CCN(Cc3nccs3)CC2)CC1`, the “activity, negative = inhibition” value is 3.85% (inactive).

In the case of `OC[C@@H]1O[C@@H](n2cnc3c(SCc4ccccc4)ncnc32)[C@@H](O)[C@H]1O`, the activity, negative = inhibition is 5.12% [at 11.4 µM] (inactive).

`COC(=O)C1=C(C)N=C2SC(C)C(=O)N2C1/C=C/c1ccccc1` (stereo unspecified): the AC50 was 4.47 µM (active).

On to `O=C(O)c1[nH]c2c([N+](=O)[O-])cc([N+](=O)[O-])cc2c1C(=O)O`, for which the AC50 is 3.16 µM (active).

For the compound `O=c1[nH]c2cc(Cl)ccc2c(O)c1-c1cccc(Oc2ccccc2)c1`, the “activity, negative = inhibition” value is -21.6% (inactive).

As for `COc1ccc(-c2nc3cnc(N4CCOCC4)nc3n(CCc3ccccc3)c2=O)cc1`, the “activity, negative = inhibition” value is -27.3% (inactive).

Regarding `O=S(=O)(c1ccccc1)N1CCC2(CCCN(c3ccccc3)C2)CC1`, the AC50 was 1.26 µM (active).

Turning to `O=C1c2ccccc2C(=O)c2c(NC3CCCCC3)ccc(Nc3ccc(S(=O)(=O)O)cc3)c21`, the activity, negative = inhibition is -7.2% [at 11.4 µM] (inactive).

In the case of `OCCN(CO)CO`, the “activity, negative = inhibition” value is -10.4% [at 11.4 µM] (inactive).

On to `CCc1cc2c(NCCO)ncnc2s1`, for which the AC50 is 1.58 µM (active).

As to `Brc1ccc(-c2nnc(-c3cccc(Br)c3)o2)cc1`, the “activity, negative = inhibition” value was -6.6% (inactive).

Turning to `CCN1CCN(C(=O)CCc2nc3ccccc3c(=O)[nH]2)CC1`, the “activity, negative = inhibition” value is -18.2% (inactive).

Take `NCCC(=O)O`: the “activity, negative = inhibition” value was 6.29% (inactive).

On to `CC1CCN(c2ccc(/C=N/n3nnnc3N)cc2[N+](=O)[O-])CC1`, for which the “activity, negative = inhibition” value is -14.5% (inactive).

`Cc1noc(C)c1-c1nccc(N(C)Cc2ccco2)n1`: the activity, negative = inhibition is 10.6% [at 2.29 µM] (inactive).

`CCOc1ccc(CC(C(N)=O)C(N)=O)cc1CN(C)C`: the “activity, negative = inhibition” value is -25.3% (inactive).

Regarding `c1ccc2c(c1)ncn2Cc1nnc2sc(-c3ccc4c(c3)OCO4)nn12`, the AC50 was 3.16 µM (active).

As for `O=c1c(-c2cccs2)nc2cnc(Oc3ccccc3)nc2n1C1CC1`, the AC50 is 3.16 µM (active).

Turning to `O=C(NC(=S)N(CCCCO)C1CCCCC1)c1sc2ccccc2c1Cl`, the AC50 is 7.94 µM (active).

In the case of `COc1cccc(-c2cc(NCc3ccc(OC)cc3OC)ncn2)c1`, the activity, negative = inhibition was -18.3% [at 2.29 µM] (inactive).

Consider `c1ccc2oc(C3=NCCN3)cc2c1`, for which the “activity, negative = inhibition” value is 6.13% (inactive).

Consider `Cc1nc(Oc2ccc(Cl)cc2)c2oc3ccccc3c2n1`, for which the “activity, negative = inhibition” value is -25.9% (inactive).

Take `CCN1CCN(c2cc(=O)n(-c3cc(Cl)ccc3C)c(=O)[nH]2)CC1`: the “activity, negative = inhibition” value is 7.49% (inactive).

On to `Cc1ccc(C)c(C(=N)c2ccccc2Cc2ccccc2)c1`, for which the activity, negative = inhibition was -26.1% [at 11.4 µM] (inactive).

Consider `CCC/C=C(\CCC)C(NS(=O)(=O)c1ccc(Cl)cc1)c1ccccc1` (stereo unspecified), for which the AC50 was 2.51 µM (active).

As to `O=C(Cn1cnc2ccccc21)NC(c1ccccc1)c1ccccc1`, the AC50 is 15.8 µM (active).

Regarding `COc1ccc2c(c1)nc(SCC(=O)c1ccc(Br)s1)n2C`, the AC50 was 15.8 µM (active).

`O=C(CNc1cccc(Cl)c1)c1ccc(Cl)cc1`: the “activity, negative = inhibition” value is -14.9% (inactive).

For `Cc1onc(-c2ccccc2)c1C(=O)NCCc1c[nH]c2ccccc12`, the AC50 was 3.98 µM (active).

`COc1cccc(-c2nccc(NCc3ccc(OC)cc3OC)n2)c1`: the activity, negative = inhibition is -22.3% [at 2.29 µM] (inactive).

As for `O=C(NCCOC(=O)c1ccc(C(=O)OCCNC(=O)c2cccnc2)s1)c1cccnc1`, the AC50 is 3.98 µM (active).

With `C[C@](N)(COP(=O)(O)O)C(=O)O`, the “activity, negative = inhibition” value is -8.44% (inactive).

For the compound `C=CC[C@@H]1C=C[C@H](O/N=C2\c3cc(OC)ccc3O[C@H](c3cccc(OC)c3)[C@H]2O)[C@H](CO)O1`, the AC50 was 0.398 µM (active).

As to `O=c1oc2cc(Oc3ccc(C(F)(F)F)cc3[N+](=O)[O-])ccc2c2c1CCCC2`, the AC50 was 12.6 µM (active).

For `CCCCCCN1Cc2ccccc2C1`, the “activity, negative = inhibition” value was 4.38% (inactive).

Take `CCOC(=O)C1CCCN(c2ncnc3c2cnn3-c2cccc(C)c2)C1` (stereo unspecified): the AC50 is 12.6 µM (active).

As to `Cc1cc(NC(=O)C2CCCC2)n(-c2nc3ccccc3[nH]2)n1`, the AC50 is 3.98 µM (active).

As for `O=c1c(-c2ccccc2)c(O)c2cccc3c2n1CCC3`, the “activity, negative = inhibition” value was 27.1% (inactive).

With `COc1ccc(C(=O)NN)cc1COc1ccc(Br)cc1`, the half-maximal activity concentration (AC50) was 8.91 µM (active).

On to `CC(C)Cn1c(C(C)C)nc([N+](=O)[O-])c1S(=O)(=O)c1ccc(F)cc1`, for which the “activity, negative = inhibition” value is -16.4% (inactive).

As to `O=c1c(-c2ccccc2)nc2cnc(N3CCOCC3)nc2n1-c1ccccc1`, the “activity, negative = inhibition” value is -26% (inactive).

As for `N#Cc1ccccc1-c1ccc2ncnc(NCCN3CCOCC3)c2c1`, the activity, negative = inhibition is 2.09% [at 2.29 µM] (inactive).

Consider `O=c1c2ccccc2c(-c2ccccc2)nn1-c1ccc(Cl)c(Cl)c1`, for which the AC50 is 11.2 µM (active).

With `COc1ccccc1NC(=O)C(C/C=C(\C)Cl)C(C)=O` (stereo unspecified), the “activity, negative = inhibition” value is -5.41% (inactive).

In the case of `O=C(NOC(=O)c1cc(Br)ccc1Cl)c1cccs1`, the “activity, negative = inhibition” value was -29.8% (inactive).

With `C[C@H]1CN(S(=O)(=O)c2cccc3cnccc23)CCN1`, the “activity, negative = inhibition” value was 9.32% (inactive).

As for `CCC(C)(C)NC(=O)c1ccc2c(c1)N(CC(=O)OC)C(=O)C(C)(C)O2`, the AC50 is 28.2 µM (active).

Take `COc1ccc(C(=O)N2CCC3(CC2)CN(Cc2ccc(C#N)cc2)C3)cc1`: the “activity, negative = inhibition” value was 9.43% (inactive).

As for `O=C(O)C1(Nc2ccc(Cl)cc2)CCCC1`, the “activity, negative = inhibition” value was -21.4% [at 11.4 µM] (inactive).

Consider `COc1ccc(C)cc1NC(=O)CN1CCN(S(=O)(=O)c2ccc(F)cc2)CC1`, for which the AC50 was 2.51 µM (active).

In the case of `Cn1cccc1C(=O)N1CCC2(CCN(C(=O)Nc3cccc(F)c3)CC2)CC1`, the “activity, negative = inhibition” value was -1.96% (inactive).

Consider `CCN(CC)CCNC(=O)Cn1nc(-c2ccc(C)cc2)ccc1=O`, for which the “activity, negative = inhibition” value was -0.479% (inactive).

For the compound `CCc1nnc2sc(-c3ccc(NC(=O)c4ccco4)cc3)nn12`, the “activity, negative = inhibition” value was -20.6% (inactive).

Take `Cc1cc(NC(=O)c2nn(C)c(C)c2[N+](=O)[O-])no1`: the “activity, negative = inhibition” value is -8.43% (inactive).
